Values joined by “and” are separate entries in the source; they are usually repeats but may differ in a detail not shown here. Equal values may be shown once. Active and inactive are the calls of the source. Unless noted, no rule for the calls is given here.

Assay [1] can be described thus: resazurin metabolic signal in HepG2 cells – cell-based, resazurin fluorescence, 24 h, PK04 Diversity Set, profiling panel (AID 1172). Conditions: HepG2 viability, higher = more signal.
A short description of assay [2]: budding yeast growth changes without added modifier – OD600, strain BY4716, 24 h, basal condition, primary screen (AID 1173). The conditions noted are these: S. cerevisiae BY4716 growth, OD600, 24 h; higher = more signal, called active from +8 up or from −8 down.
Assay [3] can be described thus: viability profiling in MM1S myeloma cells – cell-based, resazurin fluorescence, basal, 24 h, PK04 Diversity Set, profiling panel (AID 1174).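 Also: MM1S multiple myeloma cell line.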 Conditions: higher = more signal, called active from +8 up or from −8 down. For orientation: Resazurin is reduced to fluorescent resorufin, in cell work by metabolically active cells.
In assay [4] the target is Dihydroorotate dehydrogenase (quinone), mitochondrial (Plasmodium falciparum (isolate 3D7)) (UniProt Q08210). Description: inhibition of P. falciparum DHODH – biochemical, C-terminal His tag, absorbance 600 nm, primary screen (AID 1175).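 Also: recombinant parasite enzyme with a five histidine tag at its C terminus.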 The conditions noted are these: PfDHODH enzyme, DCIP absorbance 600 nm; higher = more signal, called active from +8 up or from −8 down.
Sequence of Dihydroorotate dehydrogenase (quinone), mitochondrial (Plasmodium falciparum (isolate 3D7)) (Q08210 whole entry, looked up): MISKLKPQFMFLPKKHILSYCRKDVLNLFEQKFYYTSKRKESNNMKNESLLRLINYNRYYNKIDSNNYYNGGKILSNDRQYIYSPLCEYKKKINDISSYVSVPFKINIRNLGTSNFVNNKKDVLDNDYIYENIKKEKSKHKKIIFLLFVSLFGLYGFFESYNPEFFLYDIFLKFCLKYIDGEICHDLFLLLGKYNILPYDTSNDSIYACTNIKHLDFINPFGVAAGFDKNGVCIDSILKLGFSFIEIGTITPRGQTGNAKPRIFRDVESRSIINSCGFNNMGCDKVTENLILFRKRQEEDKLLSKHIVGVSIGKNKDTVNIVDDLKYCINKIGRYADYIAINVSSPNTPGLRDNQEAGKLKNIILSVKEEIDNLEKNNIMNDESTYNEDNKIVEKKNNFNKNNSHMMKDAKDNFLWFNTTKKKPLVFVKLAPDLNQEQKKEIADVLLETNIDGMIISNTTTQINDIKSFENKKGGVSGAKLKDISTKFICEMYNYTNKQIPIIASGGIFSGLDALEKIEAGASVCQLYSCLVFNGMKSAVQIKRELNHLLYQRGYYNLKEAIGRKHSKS
A short description of assay [5]: inhibition of PAO1 biofilm formation – strain PAO1, LB-PBS medium, absorbance 600 nm, primary screen (AID 1176). The conditions noted are these: P. aeruginosa PAO1 growth/biofilm, A600, 12 h; higher = more signal.
The nature of assay [6]: growth modulation of vineyard yeast isolate – strain RM11-1a, OD600, basal, 24 h, primary screen (AID 1177).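 Also: cultures grown under basal conditions with no added stressor.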 The conditions noted are these: S. cerevisiae RM11-1a growth, OD600, 24 h; higher = more signal, called active from +8 up or from −8 down.
Assay [7] in a line: growth of efflux-deficient E. coli DRC39 – strain DRC39, OD650, 24 h, E. coli filamentation inducers, primary screen (AID 1178).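 Also: growth measured as culture turbidity by optical density at 650 nm.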 Conditions: E. coli DRC39 acrAB, higher = more signal, called active from +8 up or from −8 down.
Assay [8] in a line: growth of efflux-deficient E. coli DRC39 – strain DRC39, OD650, 48 h, E. coli filamentation inducers, primary screen (AID 1179).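 Also: screen aims at cell division blockers that make cells filament.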 The conditions noted are these: E. coli DRC39 delta-acrAB growth, higher = more signal, called active from +8 up or from −8 down.
The nature of assay [9]: viability profiling in RPMI8226 myeloma cells – cell-based, resazurin fluorescence, basal, 24 h, PK04 Diversity Set, profiling panel (AID 1180).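 Also: RPMI8826 multiple myeloma cell line at 5000 cells per well.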 Conditions: higher = more signal.
In assay [10] the target is E3 ubiquitin-protein ligase XIAP (Homo sapiens) (UniProt P98170). Description: small molecules binding XIAP protein – biophysical, small-molecule microarray, fluorescence 635 nm, primary screen (AID 1181).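 Also: score merges 667 nm emission and signal to noise over triplicate slides.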 The conditions noted are these: higher = more signal.
Sequence of E3 ubiquitin-protein ligase XIAP (Homo sapiens) (P98170 whole entry, looked up, the tested form may be a part): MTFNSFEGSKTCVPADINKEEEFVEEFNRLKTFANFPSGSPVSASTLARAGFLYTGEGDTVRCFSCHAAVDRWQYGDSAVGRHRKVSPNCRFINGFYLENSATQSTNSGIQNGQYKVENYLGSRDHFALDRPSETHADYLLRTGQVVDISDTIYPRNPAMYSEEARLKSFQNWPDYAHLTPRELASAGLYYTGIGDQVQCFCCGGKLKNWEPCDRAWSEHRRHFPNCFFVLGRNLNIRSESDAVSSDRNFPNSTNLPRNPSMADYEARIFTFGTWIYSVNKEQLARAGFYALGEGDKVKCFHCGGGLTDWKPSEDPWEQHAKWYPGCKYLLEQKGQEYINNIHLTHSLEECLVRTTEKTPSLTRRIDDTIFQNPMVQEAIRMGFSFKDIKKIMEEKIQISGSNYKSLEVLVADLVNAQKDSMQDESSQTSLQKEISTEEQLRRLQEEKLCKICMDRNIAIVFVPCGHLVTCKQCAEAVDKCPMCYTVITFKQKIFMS
Assay [11] concerns XIP peptide (Xip251-270) binding. Description: XIP fragment 251-270 binding compounds – biochemical, small-molecule microarray, fluorescence 635/667 nm, 0.1 µg/mL protein, primary screen (AID 1182). The conditions noted are these: fluorescent protein binding, 635 nm, higher = more signal, called active from +8 up or from −8 down.
The subject of assay [12] is XIP peptide (Xip251-270). Description: compounds binding XIP fragment 251-270 – biochemical, small-molecule microarray, fluorescence 635/667 nm, 0.5 µg/mL protein, primary screen (AID 1183). The conditions noted are these: fluorescence 635 nm, higher = more signal.
Assay [13] in a line: blood-stage malaria parasite viability loss – strain 3D7, DAPI fluorescence, 100 nL, primary screen (AID 1184).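 Also: parasites grown inside human red blood cells in medium with human serum.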 Conditions: P. falciparum 3D7 growth, 3 d, higher = more signal.
In assay [14] the target is Homeobox protein Hox-A13 (Mus musculus) (UniProt Q62424). As to the kind of experiment: disruptors of Hoxa13 oligonucleotide interaction – biochemical, fluorescence polarization, labeled oligonucleotide, primary screen (AID 1185). The conditions noted are these: Hoxa13:DNA binding, 15 min, higher = more signal, called active from +8 up or from −8 down. For orientation: Fluorescence polarisation rises when a labelled molecule tumbles more slowly, as on binding a larger partner.
Sequence of Homeobox protein Hox-A13 (Mus musculus) (Q62424 whole entry, looked up): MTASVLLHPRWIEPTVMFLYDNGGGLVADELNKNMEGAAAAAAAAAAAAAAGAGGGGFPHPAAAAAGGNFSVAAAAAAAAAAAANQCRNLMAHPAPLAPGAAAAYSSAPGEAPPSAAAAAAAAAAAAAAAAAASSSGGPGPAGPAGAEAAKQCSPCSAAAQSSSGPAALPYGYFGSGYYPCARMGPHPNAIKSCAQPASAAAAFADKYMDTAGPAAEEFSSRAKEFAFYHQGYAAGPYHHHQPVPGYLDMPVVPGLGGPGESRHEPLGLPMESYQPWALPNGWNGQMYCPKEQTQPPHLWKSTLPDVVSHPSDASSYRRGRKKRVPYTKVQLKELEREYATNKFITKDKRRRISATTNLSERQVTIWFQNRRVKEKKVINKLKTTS

As for `CC(C)C(=O)N[C@@H]1CCCN1C(=O)C=Cc1ccccc1`, the z-score in assay [1] is -0.0786; in assay [2], -1.17 (inactive); in assay [3], -0.0492 (inactive); in assay [5], 0.286 (inactive); in [6] it was -1.19 (inactive); in [7], 0.595 (inactive). For the same compound, the z-score in assay [8] is -0.0803 (inactive); in assay [9] it was 0.227; in assay [13], 1.99; in assay [14], -1.68 (inactive). In addition, the composite z-score in assay [4] was -1.3 (inactive); in assay [10] it was -0.113; in assay [11], 0.36 (inactive); in assay [12] it was 0.473.

In the case of `COC(=O)C1=C(C)N(Cc2ccccc2)C2=C3C(=O)N(C)C(=O)[C@@H]3[C@@](O)(C(=O)OC)C(=O)N2[C@@H]1c1ccccc1`, the z-score in assay [1] is 0.498 and -1.16; in [2], -0.816 (inactive) and -1.23 (inactive); in [3], 0.92 (inactive) and -0.281 (inactive); in [5] it was -0.27 (inactive) and 0.0039 (inactive); in [6], -0.544 (inactive) and -2.42 (inactive); in [7] it was 0.448 (inactive) and -0.0247 (inactive). Further, the z-score in [8] was 0.275 (inactive) and 0.0957 (inactive); in assay [9] it was 0.922 and -0.377; in assay [13] it was 0.557 and 0.251; in [14] it was -1.2 (inactive) and -0.234 (inactive). Further, the composite z-score in [4] is -0.105 (inactive) and -0.613 (inactive); in assay [10], -0.0622 and -0.0848; in [11] it was 0.214 (inactive) and -0.566 (inactive); in assay [12], 0.0447 and 0.0893.

As to `C[C@@H](ON=C1[C@H]2CCn3c(=O)n(-c4ccccc4)c(=O)n3[C@H]2[C@H](O)[C@@H]2O[C@H]12)c1cn([C@H](CO)Cc2ccccc2)nn1`, the z-score in assay [1] is -1.08; in [2] it was 0.394 (inactive); in assay [3], -1.42 (inactive); in assay [5], -0.525 (inactive); in assay [6] it was 0.122 (inactive); in assay [7] it was 0.777 (inactive). For the same compound, the z-score in assay [8] was 1.12 (inactive); in [9], -1.65; in [13], -0.516; in assay [14], -2.41 (inactive). Moreover, the composite z-score in assay [4] is -0.469 (inactive); in [10], -0.0208; in [11], 0.764 (inactive); in [12], 0.297.

Regarding `COC(=O)C1=C(C)N(Cc2ccccc2)C2=C(C(C)=O)[C@H](c3ccccc3)[C@@](O)(C(=O)OC)C(=O)N2[C@@H]1c1ccccc1`, the z-score in assay [1] is 1.38 and 0.559; in assay [2], -2.41 (inactive) and -3.21 (inactive); in assay [3], 1.07 (inactive) and 0.983 (inactive); in assay [5] it was 1.08 (inactive); in assay [6] it was -0.107 (inactive) and -3.5 (inactive); in assay [7], 1.32 (inactive) and 0.552 (inactive). Also, the z-score was 0.972 (inactive) and -1.35 (inactive) in [8]; 1.27 and 0.0662 in assay [9]; 0.512 and -0.515 in [13]; -4.62 (inactive) and 0.136 (inactive) in assay [14]. The composite z-score in assay [4] was 0.523 (inactive) and -1.82 (inactive); in assay [10] it was 0.0177 and -0.244; in assay [11], 0.284 (inactive) and -0.864 (inactive); in [12], 0.727 and -1.64.

In the case of `CCN1C(=O)[C@H]2[C@H]3[C@H](O)[C@H](O)CC(=NNC(=O)OCc4ccc(OC)cc4)[C@H]3CC[C@H]2C1=O`, the z-score in assay [1] is -1.02; in assay [2], 0.199 (inactive); in [3], -2.24 (inactive); in [5], -0.273 (inactive); in assay [6] it was 0.632 (inactive); in assay [7], -0.0482 (inactive). Besides, the z-score is 0.559 (inactive) in assay [8], -1.38 in assay [9], 0.38 in assay [13] and 0.429 (inactive) in assay [14]. Further, the composite z-score in assay [4] is -0.223 (inactive); in [10] it was 0.0322; in assay [11], 0.0568 (inactive); in [12], 0.267.

`O=c1n(-c2ccccc2)c(=O)n2n1CC[C@@H]1C(=NOC[C@@H](O)COCc3ccco3)[C@H]3O[C@H]3[C@@H](O)[C@@H]12`: the z-score in assay [1] is -0.618 and -0.581; in assay [2], -0.428 (inactive) and 0.804 (inactive); in assay [3] it was 0.467 (inactive) and -0.453 (inactive); in [5] it was 0.413 (inactive) and -0.455 (inactive); in assay [6], -0.37 (inactive) and 0.962 (inactive); in assay [7], -0.417 (inactive) and 0.0343 (inactive). The z-score in assay [8] is -0.802 (inactive) and -0.756 (inactive); in assay [9], 0.0942 and -0.433; in [13], -1.77 and -0.681; in [14] it was -0.683 (inactive) and -1.44 (inactive). For the same compound, the composite z-score in [4] was -2.79 (inactive) and 0.389 (inactive); in assay [10] it was -0.0085 and -0.434; in [11], 0.0643 (inactive) and 0.158 (inactive); in assay [12] it was 0.0433 and -0.0465.

`COC(=O)C1=C(C)N(Cc2ccccc2)C2=C(C(=O)c3ccccc3)[C@H](c3ccccc3)[C@@](O)(C(=O)OC)C(=O)N2[C@@H]1c1ccccc1`: the z-score in assay [1] is 0.291 and 0.302; in [2], -1.07 (inactive) and -0.683 (inactive); in [3], -1.34 (inactive) and -0.716 (inactive); in assay [5], 0.875 (inactive) and -0.0538 (inactive); in [6] it was 1.27 (inactive) and 0.504 (inactive); in assay [7], 1.17 (inactive) and 0.312 (inactive). Also, the z-score in assay [8] was 0.592 (inactive) and 0.607 (inactive); in assay [9] it was -0.56 and -0.7; in assay [13] it was -0.467 and 0.501; in assay [14], -1.74 (inactive) and -0.745 (inactive). Also, the composite z-score in [4] is 0.382 (inactive) and -0.214 (inactive); in assay [10], 0.0399 and -0.0118; in [11], -0.149 (inactive) and -0.059 (inactive); in assay [12], 0.675 and 0.323.

On to `CCCNC(=O)OC[C@H]1O[C@H](CCON=C(C)CCN2CCc3nc(-c4ccccc4)c(-c4ccccc4)cc3C2)C=C[C@@H]1Oc1ccc(OC)cc1`, for which the z-score in [1] is 0.0965; in [2], -0.238 (inactive); in [3], -0.53 (inactive); in [5], 0.347 (inactive); in assay [6], 1.13 (inactive); in assay [7], 0.324 (inactive). The z-score in assay [8] was -1.58 (inactive); in assay [9], 0.0105; in assay [13], -0.821; in assay [14], -2.84 (inactive). Also, the composite z-score in [4] is 0.672 (inactive); in assay [10], -0.193; in [11], -0.377 (inactive); in [12] it was 0.201.

The values are drawn from PubChem BioAssay.
